Screens (PubChem BioAssay)
PK Bst: modulators of Bacillus stearothermophilus pyruvate kinase. purified pyruvate kinase, luminescence ATP production; ribose 5-phosphate activator present at AC10. Potency, µM. actives 1.2% (n = 51,000). AID 361; in the data active means potency below about 11 µM; inconclusive means mostly about 12 µM to 25 µM;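 the screen sought inhibitors and activators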;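 further: scaled between full activation by ribose 5 phosphate and full inhibition by luteolin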
HEK293 cAMP cs: counter-screen for TSHR agonists: cAMP increase in parental HEK293 | parental HEK293 CNG cAMP sensor, membrane potential fluorescence | Potency, µM (titrated, usually from 57.1 µM), inactives show at the highest dose activation, actives largely listed as activators | actives 2.5% (n = 73,000) | AID 938; active means well fitted activation curve with a large enough effect; inconclusive means small, poorly fitted or top-dose-only effect; inactive means no such curve, though single readings can be large or run the other way; further: % of control where 0% means no effect; nearly all actives have a fitted effect of over 55% in size
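Counterscreen for endogenous-receptor signalling: CNG-channel HEK 293 cells report cAMP rise by membrane depolarization. After 60 min dye equilibration with 100 uM RO 20-1724, compounds incubated 30 min before bottom-read fluorescence at 590 nm.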
GBA activity: human lysosomal glucosylceramidase modulation; Potency, µM; P04062; purified enzyme, resorufin glucoside fluorescence (screen aimed at inhibitors), 20 min; actives 1.1% (n = 48,000); in the data active means potency below about 15 µM; inconclusive means mostly about 16 µM to 33 µM;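 further: the screen sought inhibitors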
Target sequence (P04062 whole entry, looked up): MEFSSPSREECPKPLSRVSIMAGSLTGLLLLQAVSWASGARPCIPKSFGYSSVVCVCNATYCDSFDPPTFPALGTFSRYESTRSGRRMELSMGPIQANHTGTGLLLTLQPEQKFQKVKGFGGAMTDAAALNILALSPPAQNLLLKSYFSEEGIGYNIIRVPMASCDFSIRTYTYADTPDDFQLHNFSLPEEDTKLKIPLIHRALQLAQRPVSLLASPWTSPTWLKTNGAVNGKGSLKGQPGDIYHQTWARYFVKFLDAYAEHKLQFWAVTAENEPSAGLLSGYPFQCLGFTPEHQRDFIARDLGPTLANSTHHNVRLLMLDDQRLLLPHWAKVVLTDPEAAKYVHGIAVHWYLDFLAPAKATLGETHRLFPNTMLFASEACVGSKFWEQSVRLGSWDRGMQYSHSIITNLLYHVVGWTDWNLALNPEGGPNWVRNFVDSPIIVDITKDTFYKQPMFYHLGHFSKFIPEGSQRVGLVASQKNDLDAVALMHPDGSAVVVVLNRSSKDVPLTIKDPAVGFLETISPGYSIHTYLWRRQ
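Wild-type enzyme at 0.2 nM final in 50mM citric acid/KH2PO4, 10mM sodium taurocholate, 0.01% tween-20, pH 5.9, with resorufin beta-D-glucopyranoside at 30 uM final. Compounds titrated, 20 min at RT, red fluorescence read; AC50 from titration.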
TSHR ag: activates the human thyroid stimulating hormone receptor | AID 926 | P16473 | Potency, µM (highest dose often 57.1 µM), for inactives: at the highest dose activation, hits mostly activators | HEK293-CNG-TSHR cells (CNG channel as cAMP sensor), membrane potential dye, cAMP | actives 0.48% (n = 73,000); active means well fitted activation curve with a large enough effect in the main read-out, with a control signal flat, not every such curve was filed as active; inconclusive means small, poorly fitted or top-dose-only effect, or a change in a side signal; inactive means no such curve, though single readings can be large or run the other way; % of control where 0% means no effect;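 further: the control signal comes from parental cells without the receptor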
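cAMP rise detected as CNG-channel membrane depolarization by fluorescent dye (emission 590 nm), 30 min after compound, following 60 min dye loading containing 100 uM RO 20-1724 at room temperature. Cells: TSHR/CNG HEK 293, with parental CNG HEK 293 as control.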
* marks the source's active call; other numbers are inactive results; i = inactive; u = inconclusive; x = no result shown; [ ] = remark or other dose. Compounds with a hit are over-represented: about 4% of the library has one in this group of screens. Potency means the concentration at half of the fitted maximal effect.

SMILES	PK Bst	HEK293 cAMP cs	GBA activity	TSHR ag
N#C/C(=N\O)c1nc(-c2ccccc2)cs1	>26	x	x	x
CC(C)C(OC(=O)c1ccco1)C(=O)NCc1ccccc1 (stereo unspecified)	>57	25µM*	i	u
CCNC(=O)[C@@H]1O[C@@H](n2cnc3c(NCc4ccccc4)ncnc32)[C@@H](O)[C@H]1O	x	3.2µM*	x	u
O=c1c2ccccc2cnn1-c1nc2ccccc2s1	0.16*	7%	>77	-11%
O=c1cnc2cnc(N3CCOCC3)nc2n1Cc1ccc(F)cc1	x	2.5µM*	x	u
CCCCCC(=O)Nc1ccc(N2CCN(CC)CC2)c(Cl)c1	>57	10%	0.7*	-3%
CC1(C)CC(N2CCN(c3ccccc3)CC2)=CC(=[N+]2CCCC2)C1	>57	7.9µM*	>77	u
CC(C)(C)c1csc(NC(=O)c2ccc(Cl)s2)n1	i	14%	15*	12%
N#Cc1nc(Cc2cccc3ccccc23)oc1NCCCn1ccnc1	u	-12%	13*	1%
O=C(NC1CCCCC1)c1ccc(Cc2nc3ccccc3[nH]2)cc1	x	3%	x	-5%
COc1ccccc1NC(=O)Cn1nnc(-c2ccccc2NC(=O)c2ccco2)n1	>57	9%	>77	7%
CCCC(=O)Nc1ccc2oc(-c3cccnc3)nc2c1	x	-1%	u	1%
COc1cc([C@H](O)CO)ccc1O	x	0%	x	x
CCCn1c(-c2ccc(F)cc2)nc2c(NCCCN(C)C)nc(C)nc21	x	25µM*	x	u
CCOc1ccc(-c2nn3c(-c4ccccc4)nnc3s2)cc1	5.1*	u	>77	u
CCOC(=O)c1c(-c2ccc(C)o2)csc1NC(=O)CSc1nncs1	>57	25µM*	>77	u
Cc1c(NC(=O)CN2c3cccc4cccc(c34)S2(=O)=O)c(=O)n(-c2ccccc2)n1C	11*	u	>77	u
COc1ccc2nc3c(nc2c1)C(=O)c1ccccc1-3	x	-5%	x	2%
N#Cc1nc(-c2ccc(OCc3ccccc3)cc2)oc1N1CCOCC1	2*	16%	>77	x
OC[C@@H]1O[C@@H](n2cnc3cncnc32)[C@@H](O)[C@H]1O	x	17%	x	-10%
CCCCn1c(CN2C(=O)c3ccccc3C2=O)nc2ccccc2c1=O	x	10%	x	20µM*
COc1ccc(N2CCN(S(=O)(=O)/C=C/c3ccccc3)CC2)cc1	>57	2%	>77	10%
COc1cc(C)cc2c(-c3c(O)cc(O)c4c3C[C@H](C)N[C@@H]4C)cc(-c3cc(-c4c(O)cc(O)c5c4C[C@H](C)N[C@@H]5C)c4cc(C)cc(OC)c4c3O)c(O)c12	x	-1%[11.4 µM]	x	4%[11.4 µM]
NNC(=O)Cc1cccnc1	x	6%[11.4 µM]	x	-3%[11.4 µM]
Cc1nc2sc3c(c2c(=O)n1/N=C/c1ccco1)CCCC3	>57	25µM*	>77	u
SMILES	PK Bst	HEK293 cAMP cs	GBA activity	TSHR ag
CN(C)S(=O)(=O)c1nc(Cl)c2[nH]cnc2n1	x	10%[11.4 µM]	x	5%[11.4 µM]
CCc1nn2cc(-c3ccccc3)nc2s1	2.4*	-3%	>77	-4%
O=C(c1ccncc1)N1CCC2(CC1)CN(c1ccccn1)C2	x	7.9µM*	x	u
Cc1ccc(CNC(=O)C2c3ccccc3C(=O)N(C)C2c2c[nH]c3ccccc23)o1 (stereo unspecified)	>57	25µM*	>77	u
COc1ccccc1-c1nc(C#N)c(N2CCN(Cc3ccccc3)CC2)o1	>57	u	12*	u
Cc1cc(-c2ccc(Cl)cc2)n2nc(N)nc2n1	u	-3%	>77	-1%
NC(=O)c1ccccc1N/C=C/C(=O)c1ccccc1	2.5*	6%	>77	-1%
Cn1cccc1C(=O)N1CCC2(CC1)CCN(c1cccc(-c3ccccc3)c1)CC2	x	13%	x	1%
Cc1ccc(S(=O)(=O)Cn2nnnc2C(CC(C)C)N2CCN(c3ccc(F)cc3)CC2)cc1 (stereo unspecified)	>57	14%	>77	2%
CO[C@@H]1CC[C@@]2(C)[C@@H](CC[C@@]3(C)[C@H]2CC=C2[C@H]4CC(C)(C)[C@H](O)[C@@H](OC(C)=O)[C@]4(CO)[C@H](O)C[C@]23C)[C@@]1(C)CO (tested in a mixture with another compound)	x	2%[25.6 µM]	x	16µM*
CCCCNc1nc(C)nc2c1nc(-c1ccccc1)n2CCN(C)C	x	25µM*	x	u
COc1ccc(OC)c(C(c2nnnn2CCC(C)C)N2CCN(C(=O)c3ccco3)CC2)c1 (stereo unspecified)	>57	16µM*	>77	u
Cc1cccc(CNc2ccnc(-c3ccccc3CN(C)C)n2)c1	x	5µM*	x	u
COc1cc(CO)cc(-c2cc(CO)cc(OC)c2OC)c1OC	>57	1%	>77	1%
CN1CCN(CCCN)CC1	x	1%[11.4 µM]	x	5%[11.4 µM]
C=C(C)C1CC=C(C)C(OC(C)=O)C1 (stereo unspecified)	x	-8%	x	u
CCC1CCCCN1C(=O)CSc1nc2c([nH]c3ccccc32)c(=O)n1C (stereo unspecified)	>57	32µM*	u	u
Cc1c(C(=O)Nc2ccc3c(c2)OCO3)sc2nc(-c3ccccc3)cn12	>57	u	u	u
O=C1c2ccccc2C(=O)N1Cc1nc(-c2ccncc2)no1	>57	14%	>77	14%
CCc1nnc(NC(=O)c2ccc(S(=O)(=O)N(CC(C)C)CC(C)C)cc2)o1	>57	13%	u	8%
CCCCNC(=O)CN1C(=O)C(CC)Oc2ccc(Cl)cc21 (stereo unspecified)	>57	10µM*	>77	u
CSc1nnc2c(n1)OC(c1cccn1C)N(C(C)=O)c1ccccc1-2 (stereo unspecified)	>57	16µM*	>77	u
O=C(O)/C=C\c1c2ccc(=O)c(O)c-2oc2c(O)c(O)ccc12	x	6%[11.4 µM]	x	0%[11.4 µM]
CC1CCN(CC[S-])CC1.O.O.[Cl][Pt]	x	-2%[11.4 µM]	x	-7%[11.4 µM]
COc1ccc(C)cc1-n1nnnc1SCc1csc(C)n1	>57	-2%	>77	-2%
CCN(C1CCCCC1)S(=O)(=O)c1cc(C)ccc1OC	>57	u	>77	u
CNC(=O)[C@@H]1O[C@@H](n2cnc3c(N)ncnc32)[C@@H](O)[C@H]1O	x	3.2µM*	x	u
